This note sets out measurements from PubChem BioAssay.

Assay [1] in a line: inhibitors of TNFa-induced NFkB p65 translocation, primary screen, imaging, HUVEC, MLSMR starter and 10KST1 sets (AID 438).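 Further: compound added about 3h40 before a 20 min TNFalpha stimulation.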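 On inhibition: signal is the nuclear over cytoplasmic p65 intensity ratio per well.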 The note with it: HUVEC TNFa-induced p65 nuclear translocation; cell count: measured here: nuclei count (cytotoxicity indicator), at 2.08 µM; inhibition: at 2 µM, stronger effect = higher value, 0% TNFa-plus-vehicle, 100% no-TNFa wells.
Assay [2] can be described thus: reduction of polyQ htt aggregates in cells – imaging, exon1htt(103Q)mCFP cells, high-content imaging, primary screen (AID 483;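 active means visual image review flags a hit and inhibition of aggregation exceeds 20%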;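 further: compound exposure lasted 3 days before fixation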;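 on nuclei count: percent of the per-plate median nuclei count of sample wells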). Conditions: exon1htt(103Q)mCFP cell line, aggregate imaging, at 2 µM; inhibition of aggregation: stronger effect = higher value; nuclei count: measured here: cell count, toxicity.
Assay [3] is described as follows: endothelial E-selectin expression blockers – imaging, HUVEC, immunofluorescence, MLSMR starter and 10KST1 sets, primary screen (AID 487;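 active means visually confirmed hit in the image check and inhibition above 20%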;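 on inhibition: signal is fraction of cell area covered by stained E-selectin grains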;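 on nuclei count: 100% = median nuclei count of all wells on the same plate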). The note with it: HUVEC TNFalpha-induced E-selectin immunofluorescence imaging, at 2 µM; inhibition: stronger effect = higher value; nuclei count: measured here: cell number, toxicity.
Assay [4] deals with Voltage-gated potassium channel subunit beta-2 (Rattus norvegicus) (UniProt P62483). Briefly: inhibitors of rat Kvbeta2 reductase activity – biochemical, NADPH fluorescence, primary screen (AID 622;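 active means fluorescence slope higher than the sample average by over 3 SD, cut at about -0.22 in these data, passing the limit was not always enough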;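 further: slope of raw intensity against log time taken from 70 to 1610 s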). The note with it: recombinant KvBeta, 4-cyanobenzaldehyde reduction, at 10 µM, stronger effect = higher value.
For assay [5] the target is unchanged. Briefly: enhancers of rat Kvbeta2 NADPH turnover – biochemical, NADPH fluorescence, primary screen (AID 623;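 active means NADPH fluorescence slope more negative than the mean of all samples by about 3 SD, 99.7% confidence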;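 further: fluorescence intensity change per second fitted from 20 to 320 s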). Conditions: Recombinant KvBeta, NADPH fluorescence decrease slope, 10 min; at 10 µM; stronger effect = lower value.
The target of assay [6] is Alpha-2C adrenergic receptor (Homo sapiens) (UniProt P18825). Briefly: compounds altering alpha2C-coupled GIRK flux – cell-based, HEK293 alpha2C/GIRK1/2, thallium flux, primary screen (AID 624;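 active means fluorescence slope after compound addition differing from the mean of all screened samples at 99.7% confidence, in either direction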;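 further: slope of fluorescence ratio to pre-addition baseline per second over 15 to 24 s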). Conditions: thallium flux BTC fluorescence, at 10 µM, actives lie on both sides.
Assay [7] is described as follows: blockers of RIG-like receptor reporter activation – cell-based, Sendai virus stimulus, luciferase, 10K MLSCN set, TLR/RLR signaling modifier project, primary screen (AID 602276;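 active means inhibition at or above 50% at 10 µM; inactive means inhibition below 50%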;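 further: firefly luciferase from ISG56 promoter only with Renilla not read in this screen; 0% = Sendai virus plus DMSO and 100% = medium plus DMSO without virus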). The note with it: HEK293 RL24 IRF3 luciferase reporter, at 10 µM, stronger effect = higher value. On the technique in general: Reporter assays use an easily measured gene product as a stand-in for the process of interest.

Assay [8] in a line: TLR3 IRF3 reporter activation blockers – cell-based, poly I:C stimulus, luciferase, 10K MLSCN set, primary screen (AID 602277;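 active means inhibition of the reporter signal at or above 50%; inactive means inhibition below 50%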). Conditions: HEK293-TLR3 RL24 IRF3 luciferase reporter, at 10 µM, stronger effect = higher value.

Each structure is given as a SMILES string. Active and inactive are the calls of the source.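 How the source made its calls, unless noted: active means inhibition above 20% together with a positive visual image hit; inconclusive means visual image hit but inhibition not above 20%; inactive means no visual image hit.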

Chain of Alpha-2C adrenergic receptor (Homo sapiens) (P18825 whole entry, looked up): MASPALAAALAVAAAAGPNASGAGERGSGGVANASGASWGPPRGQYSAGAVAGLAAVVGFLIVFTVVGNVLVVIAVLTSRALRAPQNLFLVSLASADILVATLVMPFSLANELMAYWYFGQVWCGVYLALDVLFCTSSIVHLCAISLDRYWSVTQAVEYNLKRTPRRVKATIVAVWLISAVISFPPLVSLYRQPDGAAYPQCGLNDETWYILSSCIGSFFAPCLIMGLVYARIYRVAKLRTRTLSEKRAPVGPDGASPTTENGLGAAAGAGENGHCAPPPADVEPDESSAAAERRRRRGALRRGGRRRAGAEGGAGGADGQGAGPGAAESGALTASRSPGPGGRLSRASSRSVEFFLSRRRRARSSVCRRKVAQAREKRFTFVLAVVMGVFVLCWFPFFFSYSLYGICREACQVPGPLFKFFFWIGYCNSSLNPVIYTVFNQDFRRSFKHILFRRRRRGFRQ
Chain of Voltage-gated potassium channel subunit beta-2 (Rattus norvegicus) (P62483 whole entry, looked up): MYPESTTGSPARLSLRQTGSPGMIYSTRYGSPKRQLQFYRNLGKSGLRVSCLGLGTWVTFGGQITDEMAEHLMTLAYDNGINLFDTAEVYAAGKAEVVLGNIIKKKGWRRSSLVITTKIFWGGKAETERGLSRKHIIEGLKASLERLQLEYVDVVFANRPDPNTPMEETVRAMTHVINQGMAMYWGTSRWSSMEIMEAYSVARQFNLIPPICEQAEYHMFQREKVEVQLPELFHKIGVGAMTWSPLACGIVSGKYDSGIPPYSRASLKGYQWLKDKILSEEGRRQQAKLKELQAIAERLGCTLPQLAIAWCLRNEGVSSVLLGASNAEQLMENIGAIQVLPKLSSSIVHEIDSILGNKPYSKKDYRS

Consider `Cc1[nH]n(C(N)=S)c(=O)c1C(c1ccccc1)C(C#N)C#N` (centres undefined), for which the cell count in assay [1] was found to be 694. For the same compound, the inhibition in assay [1] is 9.6% (inactive); in assay [3], 32.6% (inactive); in assay [7], -11.3% (inactive); in assay [8], -18% (inactive). Further, the inhibition of aggregation in assay [2] was -2.9% (inactive). In addition, the nuclei count in assay [2] was 107%; in assay [3] it was 99.1%. Also, the fluorescence slope in assay [4] is -0.38 (inactive). Moreover, in assay [5], the NADPH fluorescence slope is 5.1e-06 (inactive). Further, the slope in assay [6] is 0.00522 (inactive).
`COc1ccc(S(=O)(=O)N(C)CC(=O)N2CCCCC2)cc1Cl`: the cell count in assay [1] was determined as 173. The inhibition in assay [1] was -15.7% (inactive); in assay [3] it was -2.3% (inactive); in assay [7], 13.8% (inactive); in assay [8], 15% (inactive). Moreover, the inhibition of aggregation in assay [2] was 4.2% (inactive). The nuclei count was 94.8% in assay [2] and 87% in assay [3]. The fluorescence slope in assay [4] is -0.492 (inactive). Also, in assay [5], the NADPH fluorescence slope was -2.5e-05 (inactive). The slope in assay [6] is 0.00667 (inactive).
As for `Cn1c(=O)c2c(nc(NCc3ccco3)n2C/C=C/c2ccccc2)n(C)c1=O`, the cell count in assay [1] was 256. In addition, the inhibition in assay [1] is 8.8% (inactive); in assay [3], -65.5% (inactive); in assay [7], 14.8% (inactive); in assay [8], 18.9% (inactive). The inhibition of aggregation in assay [2] was 6.1% (inactive). Besides, the nuclei count in assay [2] came to 99.5%; in assay [3] it was 118%. In addition, the fluorescence slope in assay [4] is -0.637 (inactive). In assay [5], the NADPH fluorescence slope was 3.3e-05 (inactive). Further, the slope in assay [6] was 0.00629 (inactive).
With `COCCn1c(=O)[nH]c2cc(C(=O)N3CCN(Cc4ccc5c(c4)OCO5)CC3)ccc2c1=O`, the cell count in assay [1] is 742. For the same compound, the inhibition was -1.6% (inactive) in assay [1], -20.8% (inactive) in assay [3], 2.81% (inactive) in assay [7] and -1.78% (inactive) in assay [8]. Further, the inhibition of aggregation in assay [2] is -2% (inactive). In addition, the values for the nuclei count in assay [2] and in assay [3] were 122% and 115%, respectively. The fluorescence slope in assay [4] is -0.643 (inactive). The NADPH fluorescence slope in assay [5] is -1.6e-05 (inactive). Besides, the slope in assay [6] is 0.00392 (inactive).
Consider `O=C(c1sc2ccccc2c1Cl)N(Cc1cccs1)C1CCS(=O)(=O)C1` (centres undefined), for which the cell count in assay [1] came out at 677. The inhibition was 4.4% (inactive) in assay [1], 10.4% (inactive) in assay [3], 10.4% (inactive) in assay [7] and 32.5% (inactive) in assay [8]. Moreover, the inhibition of aggregation in assay [2] was 17.9% (inactive). Moreover, the nuclei count stood at 90.3% in assay [2] and 108% in assay [3]. Further, the fluorescence slope in assay [4] is -0.579 (inactive). Further, in assay [5], the NADPH fluorescence slope was -2.7e-05 (inactive). Also, the slope in assay [6] was 0.00741 (inactive).
For the compound `O=C1OCCC1Sc1ncnc2sc3c(c12)CCC3` (centres undefined), the cell count in assay [1] amounted to 755. Further, the inhibition is -6.2% (inactive) in assay [1], -9.4% (inactive) in assay [3], 9.45% (inactive) in assay [7] and 17% (inactive) in assay [8]. Moreover, in assay [2], the inhibition of aggregation is 4.8% (inactive). Also, the nuclei count in assay [2] was 84.1%; in assay [3] it was 111%. The fluorescence slope in assay [4] is -0.412 (inactive). Besides, the NADPH fluorescence slope in assay [5] was 4.3e-06 (inactive). In addition, the slope in assay [6] is 0.00667 (inactive).
`Cc1cc(=O)oc2ccc(OCC(=O)N(Cc3ccc(F)cc3)Cc3ccco3)cc12`: the cell count in assay [1] worked out at 751. The inhibition is 2.2% (inactive) in assay [1], -150% (inactive) in assay [3], -10.8% (inactive) in assay [7] and -19% (inactive) in assay [8]. In addition, the inhibition of aggregation in assay [2] was -0.1% (inactive). In addition, the results for the nuclei count in assay [2] and in assay [3] were 95.6% and 107%, respectively. For the same compound, the fluorescence slope in assay [4] is -0.493 (inactive). Further, the NADPH fluorescence slope in assay [5] was 2.4e-05 (inactive). Further, the slope in assay [6] is 0.00494 (inactive).
As to `O=C(CN1CCN(c2nc(-c3ccccc3)cs2)CC1)Nc1ccc2c(c1)OCO2`, the cell count in assay [1] came out at 529. The inhibition in assay [1] was -11.3% (inactive); in assay [3], -77.7% (inactive); in assay [7] it was -2.24% (inactive); in assay [8], -3.31% (inactive). For the same compound, the inhibition of aggregation in assay [2] is -0.3% (inactive). Also, the nuclei count in assay [2] is 106%; in assay [3], 146%. Further, the fluorescence slope in assay [4] is -0.518 (inactive). Moreover, the NADPH fluorescence slope in assay [5] was 1.7e-05 (inactive). The slope in assay [6] is 0.00563 (inactive).
For `CCOC(=O)Nc1ccc2c(CN3C(=O)NC4(CCCC4)C3=O)cc(=O)oc2c1`, the cell count in assay [1] was determined as 744. In addition, the inhibition in assay [1] is 3.5% (inactive); in assay [3], -149% (inactive); in assay [7] it was 0.299% (inactive); in assay [8] it was -13.9% (inactive). Further, the inhibition of aggregation in assay [2] is -24.7% (inactive). Besides, the nuclei count in assay [2] amounted to 99.9%; in assay [3], 153%. For the same compound, the fluorescence slope in assay [4] is -0.229 (inactive). Further, the NADPH fluorescence slope in assay [5] is -2.4e-05 (inactive). Besides, the slope in assay [6] is 0.00554 (inactive).
On to `COc1ccc(S(=O)(=O)NCCOc2ccccc2)cc1OC`, for which the cell count in assay [1] worked out at 310. In addition, the inhibition in assay [1] is -3.3% (inactive); in assay [3] it was -41.2% (inactive); in assay [7], 12.3% (inactive); in assay [8] it was 22.2% (inactive). In addition, in assay [2], the inhibition of aggregation was 8.7% (inactive). In addition, the nuclei count came to 95.3% in assay [2] and 96.1% in assay [3]. Moreover, in assay [4], the fluorescence slope is -0.439 (inactive). Besides, the NADPH fluorescence slope in assay [5] was -3.7e-05 (inactive). Besides, the slope in assay [6] is 0.00599 (inactive).
Regarding `O=C(O)c1ccc2noc(-c3ccccc3)c2c1`, in assay [1], the cell count is 755. The inhibition is -8.7% (inactive) in assay [1], -15% (inactive) in assay [3], -20.8% (inactive) in assay [7] and -49.6% (inactive) in assay [8]. Moreover, the inhibition of aggregation in assay [2] is 16.9% (inactive). In addition, the results for the nuclei count in assay [2] and in assay [3] were 103% and 123%, respectively. In assay [4], the fluorescence slope was -0.378 (inactive). For the same compound, the NADPH fluorescence slope in assay [5] is -3.4e-05 (inactive). In addition, the slope in assay [6] was 0.00344 (inactive).
As to `Nc1cccc2c1C(=O)N(c1ccccc1)C2=O`, the cell count in assay [1] was found to be 560. Also, the inhibition in assay [1] is 1.8% (inactive); in assay [3] it was 13.9% (inactive); in assay [7], -20.4% (inactive); in assay [8], -40.4% (inactive). Also, in assay [2], the inhibition of aggregation is -6% (inactive). For the same compound, the nuclei count in assay [2] is 87.9%; in assay [3] it was 107%. In addition, in assay [4], the fluorescence slope was -0.0636 (active). In addition, the NADPH fluorescence slope in assay [5] is -2.2e-06 (inactive). For the same compound, in assay [6], the slope was 0.00303 (inactive).
Turning to `CC(C)CCNC(=O)C(c1ccco1)N(CC1CCCO1)C(=O)Cn1nnc2ccccc21` (centres undefined), in assay [1], the cell count stood at 393. Moreover, the inhibition in assay [1] is 10.3% (inactive); in assay [3], -72.5% (inactive); in assay [7], 8.01% (inactive); in assay [8], 16.4% (inactive). The inhibition of aggregation in assay [2] is 5.4% (inactive). In addition, the nuclei count in assay [2] is 104%; in assay [3], 103%. The fluorescence slope in assay [4] is -0.612 (inactive). The NADPH fluorescence slope in assay [5] is -4.6e-05 (inactive). The slope in assay [6] was 0.00382 (inactive).
Take `O=C1OC(N2CCN(c3ccccn3)CC2)c2ccccc21` (centres undefined): in assay [1], the cell count turned out to be 697. Also, the inhibition in assay [1] is 9.1% (inactive); in assay [3], 34.3% (inactive); in assay [7] it was 19.9% (inactive); in assay [8] it was 12% (inactive). Also, the inhibition of aggregation in assay [2] is -14.4% (inactive). Also, the figures for the nuclei count in assay [2] and in assay [3] were 104% and 88.3%, respectively. The fluorescence slope in assay [4] was -0.633 (inactive). Further, the NADPH fluorescence slope in assay [5] was -3.6e-05 (inactive). Besides, in assay [6], the slope was 0.00362 (inactive).

What is called inhibition is the change of the read-out against control, counted positive when it falls.
